Measured values taken from PubChem BioAssay (NCI).
About 83,000 compounds went through this panel and 20% of them were active in at least one assay; those are over-represented in the sample as a whole.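 Compound tested at a single concentration for 48 hours in 96-well plates; a percent growth value below 10 was scored as active.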 Activity calls are given as the source filed them.

Each compound was assayed on SNB-19 CNS (assay: NCI-60 one-dose screen, 48 h (100 = growth as untreated, 0 = no growth, -100 = all killed)). Details: 10 µM.
For `Cc1c(O)cnc2nn(-c3ccccc3)c(=N)n12`, the growth was 98.5% (inactive). In the case of `CC[N+](C)(CC)CCO`, the growth was 97.7% (inactive). `CCOC(=O)C/C(C)=N\O` was tested, and the growth was 99.2% (inactive). With `COc1cc(CCN=Cc2ccccc2O)c([N+](=O)[O-])cc1OC` the growth was 99.3% (inactive). In the case of `O=[N+]([O-])c1ccc(CO)cc1`, the growth was 105% (inactive). For `O=C(Nc1ccccc1C(=O)NCC1CC1)c1cccs1`, the growth was 100% (inactive). With `COc1cc(CN)ccc1O` the growth was 94.9% (inactive). In the case of `N#CC(=Nc1cccc(F)c1)C1=C(O)c2ccccc2C1=O`, the growth was 90.4% (inactive). `CC(=O)OCC1OC(OC2=C(CC=C(C)C)C(=O)c3ccccc3C2=O)C(OC(C)=O)C(OC(C)=O)C1OC(C)=O` (stereo unspecified) was tested, and the growth was 61.2% (inactive). In the case of `O=[N+]([O-])c1ccccc1S(=O)c1ccccc1[N+](=O)[O-]`, the growth was 106% (inactive). In the case of `CC(=O)OCC1CCCO1` (stereo unspecified), the growth was 105% (inactive). In the case of `CC(C(=O)O)(C1CCCCC1)C1(O)CCCCC1` (stereo unspecified), the growth was 111% (inactive). For `COc1cc(/C=C/C(=O)c2ccccc2)cc(OC)c1OC`, the growth was 83.8% (inactive). For `O=C1OC(c2ccc(F)cc2)CC1CN1CCOCC1` (stereo unspecified), the growth was 98.1% (inactive). `O=C(NCCNC(=O)c1ccc(Cl)cc1Cl)c1ccc(Cl)cc1Cl` was tested, and the growth was 110% (inactive). In the case of `CC(C)(N)COS(=O)(=O)O`, the growth was 93% (inactive). `C=CCCCCCCCCCOC(C)=O` was tested, and the growth was 98.3% (inactive). In the case of `O=C(NCc1ccco1)Nc1c(Cl)cc(Cl)cc1Cl`, the growth was 103% (inactive). `CCOC(=O)C1=C(Nc2ccc(Br)cc2)C(=O)N(CC)C1` was tested, and the growth was 84% (inactive). With `CN(C)c1ccc(C(c2ccc(O)cc2)c2ccc(N(C)C)cc2)cc1` the growth was 97.2% (inactive). `S=C1NCc2cncnc2N1` was tested, and the growth was 109% (inactive). `C/C(=N\NC(=O)c1ccccc1N)c1ccccc1O` was tested, and the growth was 56.6% (inactive). For `CC(C)(C)n1nc(C2CC2)c(Br)c1NC(=O)c1ccccc1F`, the growth was 107% (inactive). `O=C(O)CCC(NC(=O)OCc1ccccc1)C(=O)O` (stereo unspecified) was tested, and the growth was 98.1% (inactive). For `O=C(O)CSCSCC(=O)O`, the growth was 96.6% (inactive). For `NC(CSC(c1ccccc1)(c1ccccc1)c1ccccc1)C(=O)O` (stereo unspecified), the growth was 49.8% (inactive). In the case of `CCCCC1C(=O)N(c2ccccc2)N(c2ccccc2)C1=O`, the growth was 102% (inactive). `CCCC[P+](c1ccccc1)(c1ccccc1)c1ccccc1` was tested, and the growth was 55.3% (inactive). In the case of `CC(CN1CCCCC1)NC(=O)c1scnc1-c1ccccc1` (stereo unspecified), the growth was 107% (inactive). For `CCOC(=O)c1coc(C(=O)OCC)c1C(=O)OCC`, the growth was 112% (inactive). With `O=C(OCC(O)C1OC(c2ccccc2)OC(COC(=O)c2ccccc2)C1O)c1ccccc1` (stereo unspecified) the growth was 94.2% (inactive). With `COc1ccc(/C(C#N)=C2C=C/C(=N/O)c3ccccc3\2)cc1` the growth was 61.7% (inactive). For `Nc1ccc(N)c([N+](=O)[O-])c1`, the growth was 99.5% (inactive). `Cc1ccccc1C1N=C2Oc3ccccc3C=C2C(=O)N1` (stereo unspecified) was tested, and the growth was 61.3% (inactive). With `O=C(Nc1ccccc1)OCCc1ccccc1` the growth was 101% (inactive). In the case of `Cc1cc(/C=C/c2ccc3cc(N(C)C)ccc3[n+]2C)c(C)n1-c1ccccc1`, the growth was 9.5% (active).
